Experimental data published in PubChem BioAssay (Tox21).
Records with an inconclusive call do not appear. Where a call stands in place of a potency, no number is given. A number with no mark means an inactive call. Calls of active or inactive are those of the source. The call rests on the fitted dose curve; in most records, active means well fitted inhibition curve with a large enough effect in the repeat runs; inconclusive means weak or mixed curves; inactive means no such curve, though single readings can be large or run the other way.

target: Androgen receptor (Homo sapiens) (UniProt P10275); experiment: qHTS assay to identify small molecule antagonists of the androgen receptor (AR) signaling pathway using the MDA cell line in the presence of 0.5 nM R1881 (AID 1259243); settings: MDA-kb2 MMTV-luciferase, R1881 0.5 nM, 16 h; series mostly up to 42.5 µM; further: nearly all actives have a fitted effect of over 50% in size
Sequence (P10275 whole entry, looked up): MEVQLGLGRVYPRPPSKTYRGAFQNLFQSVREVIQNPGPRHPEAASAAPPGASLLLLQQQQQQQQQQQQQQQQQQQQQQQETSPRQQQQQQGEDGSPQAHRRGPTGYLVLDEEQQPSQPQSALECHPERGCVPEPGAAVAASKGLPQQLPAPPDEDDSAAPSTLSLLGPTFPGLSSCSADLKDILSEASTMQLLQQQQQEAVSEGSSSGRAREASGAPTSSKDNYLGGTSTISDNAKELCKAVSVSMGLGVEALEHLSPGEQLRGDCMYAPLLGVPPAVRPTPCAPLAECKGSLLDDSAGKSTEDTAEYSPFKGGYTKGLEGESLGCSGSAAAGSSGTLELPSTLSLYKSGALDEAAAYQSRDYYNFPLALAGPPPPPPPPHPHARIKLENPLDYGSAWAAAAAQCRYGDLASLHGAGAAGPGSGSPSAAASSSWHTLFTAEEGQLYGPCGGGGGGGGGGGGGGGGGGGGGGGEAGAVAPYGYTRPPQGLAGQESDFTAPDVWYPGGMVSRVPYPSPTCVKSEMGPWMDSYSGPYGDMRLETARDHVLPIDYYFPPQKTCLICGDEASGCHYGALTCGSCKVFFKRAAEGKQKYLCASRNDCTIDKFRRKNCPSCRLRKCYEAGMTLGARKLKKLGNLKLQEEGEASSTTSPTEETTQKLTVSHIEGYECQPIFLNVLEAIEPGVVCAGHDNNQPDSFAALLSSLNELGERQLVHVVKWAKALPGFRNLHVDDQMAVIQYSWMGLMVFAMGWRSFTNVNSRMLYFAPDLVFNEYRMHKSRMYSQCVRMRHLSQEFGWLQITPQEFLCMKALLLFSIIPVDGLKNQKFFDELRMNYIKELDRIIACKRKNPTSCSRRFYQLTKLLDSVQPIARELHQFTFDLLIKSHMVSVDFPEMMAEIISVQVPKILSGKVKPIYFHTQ
Text: U.S. Tox21 Program National Center for Advancing Translational Sciences [NCATS] NIH Chemical Genomics Center [NCGC] U.S. Environmental Protection Agency [EPA] National Institutes of Environmental Health Sciences [NIEHS] National Toxicology Program [NTP] U.S. Food and Drug Administration [FDA] Tox21 Assay Overview: Androgen receptor (AR) is an important member of the nuclear receptor family. Its signaling plays a critical role in AR-dependent prostate cancer and other androgen related diseases. Considerable attention has been given in the past decades to develop methods to study and screen for the environmental chemicals that have the potential to interfere with metabolic homeostasis, reproduction, developmental and behavioral functions. Therefore AR binding assay for screening androgen antagonists can be used to identify potential endocrine disruptors. MDA-kb2 cells (from ATCC, deposited by Wilson et al.) were used to screen for AR inhibitors against Tox21 compound libraries. These cells are human breast carcinoma cells that were stably transfected with a luciferase reporter gene under control of the MMTV promoter that contains response elements for both androgen receptor (AR) and glucocorticoid receptor (GR). The current screening for identification of AR inhibitors against Tox21 libraries used lower concentration (0.5 nM) of R1881 as a stimulator.
Tox21 Assay Protocol Summary: MDA-kb2 cells (cells cultured without CO2) were dispensed at 3,000 cells/well in 4 uL of culture medium into white wall/solid-bottom 1536-well plates (Corning Life Sciences, Corning, NY) using a Multidrop Combi (ThermoFisher Scientific, Waltham, MA) dispenser. After the assay plates were incubated at a 37C and 0% CO2 for 5 hr, 23 nL of compounds dissolved in DMSO, positive controls or DMSO only was transferred to the assay plate by a Pintool station (Kalypsys, San Diego, CA). The transfer of compounds was followed by the addition of 1 uL of 0.5 nM (final concentration) agonist (R1881)/culture medium using a Flying Reagent Dispenser (FRD, Aurora Discovery, San Diego, CA). The plates were incubated at 37C and 0% CO2 for 16 hr. For luciferase reporter gene assay, 4 uL of ONE-Glo reagent (Promega Corporation, Madison, WI) was added to each well using the FRD and after 30 min incubation at room temperature luminescence intensity was measured using ViewLux plate reader (PerkinElmer, Shelton, CT).
Potency means the concentration at half of the fitted maximal effect.

| SMILES | Potency | activity, negative = inhibition |
| --- | --- | --- |
| CC(C)c1ccc2oc3nc(N)c(C(=O)O)cc3c(=O)c2c1 | inactive |  |
| CC(C)CCCC(C)NCCC(C)C (stereo not given) | inactive |  |
| CCCCCCOC(=O)CC(CC(=O)OCCCCCC)(OC(=O)CCC)C(=O)OCCCCCC | inactive |  |
| CN1[C@@H]2CC[C@H]1CC(NC(=O)n1c(=O)[nH]c3ccccc31)C2 (stereo not given in full) | inactive |  |
| OCCN1C[C@H](O)[C@@H](O)[C@H](O)[C@H]1CO | inactive |  |
| CC1(C)SC(C)(C)SC(C)(C)S1 | inactive |  |
| C1COCCO1 | inactive |  |
| CC1=CCC2C(C1)C2(C)C (stereo not given) | inactive |  |
| O=C1CC2(CCCC2)CC(=O)N1 | inactive |  |
| CCCC(=O)O[C@]1(C(=O)CCl)[C@@H](C)C[C@H]2[C@@H]3CCC4=CC(=O)C=C[C@]4(C)[C@@]3(F)C(=O)C[C@@]21C | inactive |  |
| O=S(=O)(O)c1ccccc1O | inactive |  |
| Cc1ncc(CSSCc2cnc(C)c(O)c2CO)c(CO)c1O | inactive |  |
| CCN1CCCC1CNC(=O)c1cc(S(N)(=O)=O)ccc1OC (stereo not given) | inactive |  |
| Cc1nc(-c2ccc(OCC(C)C)c(C#N)c2)sc1C(=O)O | inactive |  |
| O=c1[nH]c(=O)n([C@H]2O[C@H](CO)[C@@H](O)[C@@H]2O)cc1/C=C\Br | inactive |  |
| C=CCn1c(=O)n([C@@H]2O[C@H](CO)[C@@H](O)[C@H]2O)c2nc(N)[nH]c(=O)c21 | inactive |  |
| CCCOCC(C)OCC(C)O (stereo not given) | inactive |  |
| CCCCCCCCN(C)CCCCCCCC | inactive |  |
| O=C(CCOCCOCCOCCOCCC(=O)Nc1c(I)cc(I)c(C(=O)O)c1I)Nc1c(I)cc(I)c(C(=O)O)c1I | inactive |  |
| COc1ccc(NC(C)=O)cc1 | inactive |  |

| SMILES | Potency | activity, negative = inhibition |
| --- | --- | --- |
| O=C(O)/C=C/c1ccc(/C=C/C(=O)O)cc1 | inactive |  |
| C#CC(O)C(CC)CCCC (stereo not given) | inactive |  |
| CCCC(C)CO (stereo not given) | inactive |  |
| CCCCCN(CCCCC)C(=O)C(CCC(=O)O)NC(=O)c1ccc(Cl)c(Cl)c1 (stereo not given) | inactive |  |
| CCOC(=O)Nc1ccc2c(c1)N(C(=O)CCN1CCOCC1)c1ccccc1S2 | inactive |  |
| NCC[C@H](O)C(=O)N[C@@H]1C[C@H](N)[C@@H](O[C@H]2O[C@H](CN)[C@@H](O)[C@H](O)[C@H]2O)[C@H](O)[C@H]1O[C@H]1O[C@H](CO)[C@@H](O)[C@H](N)[C@H]1O |  | 0.695% [at 0.349 µM] |
| CCCCCCOC(=O)c1ccccc1O | inactive |  |
| CN(C)CCn1nnnc1SCC1=C(C(=O)O)N2C(=O)[C@@H](NC(=O)Cc3csc(N)n3)[C@H]2SC1 | inactive |  |
| O=c1[nH]c2ccccc2c(=O)n1CCCl | inactive |  |
| COc1cc(CCC(C)=O)ccc1O | inactive |  |
| CCN1CCN(c2cc3c(cc2F)c(=O)c(C(=O)O)cn3C2CC2)CC1 | inactive |  |
| C1CCCCCCCCCCC1 | inactive |  |
| CCCCNc1ccccc1 | inactive |  |
| NC(N)=NS(=O)(=O)c1ccc(N)cc1 | inactive |  |
| NS(=O)(=O)c1cc2c(cc1C(F)(F)F)NC(Cc1ccccc1)NS2(=O)=O (stereo not given) | inactive |  |
| CC1(C)OC(=O)Nc2ccc(Br)cc21 | 9.44 µM (active) |  |
| Cc1c(F)cc2c(=O)c(C(=O)O)cn3c2c1CCC3C (stereo not given) | inactive |  |
| NC1CCN(c2cccc(Cl)n2)CC1 | inactive |  |
| CCCCc1ccc2cccc(S(=O)(=O)O)c2c1 | inactive |  |
| CC(C)CCCCCCN | inactive |  |
